Reference: the supplement of paper PMC11732987, “Enantioselective OTUD7B fragment discovery through chemoproteomics screening and high-throughput optimisation” (Communications Chemistry, 2025)
Unmarked numbers belong to inactive results.

Assays:
Assay in all cases: log2 ratio of Biotin-Ahx-Ub-VS probe labelling (fragment/DMSO); higher = less target engagement (more negative = stronger competition), active = hit call of the paper (q ≤ 0.05, log2 ratio ≤ -1)
Conditions in all cases: compound concentration: 200 uM; treatment time: 3 h
USP9X = USP9X (UniProt Q93008)
How it was run: (§1)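 Labelled DUBs from HEK293T lysate were NeutrAvidin-enriched, digested with LysC and trypsin, and run by diaPASEF LC-MS/MS. Before that, each 495 µg sample in Tris/CHAPS/IGEPAL buffer with protease inhibitors was treated in triplicate with fragment at 200 µM or vehicle for 3 h, then with Biotin-Ahx-Ub-VS at 0.5 µM final for 1 h. Values are average log2 ratios of fragment over vehicle by unpaired t-test, based on global-median-normalised Spectronaut label-free quantities from proteins with ≥2 unique peptides.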

UniProt O00487 = biological target: UniProt O00487
How it was run: as §1

UniProt O00507 = biological target: UniProt O00507
How it was run: as §1

UniProt P51784 = biological target: UniProt P51784
How it was run: as §1

UniProt Q5T2D3 = biological target: T1, UniProt Q5T2D3
T1 sequence (whole entry): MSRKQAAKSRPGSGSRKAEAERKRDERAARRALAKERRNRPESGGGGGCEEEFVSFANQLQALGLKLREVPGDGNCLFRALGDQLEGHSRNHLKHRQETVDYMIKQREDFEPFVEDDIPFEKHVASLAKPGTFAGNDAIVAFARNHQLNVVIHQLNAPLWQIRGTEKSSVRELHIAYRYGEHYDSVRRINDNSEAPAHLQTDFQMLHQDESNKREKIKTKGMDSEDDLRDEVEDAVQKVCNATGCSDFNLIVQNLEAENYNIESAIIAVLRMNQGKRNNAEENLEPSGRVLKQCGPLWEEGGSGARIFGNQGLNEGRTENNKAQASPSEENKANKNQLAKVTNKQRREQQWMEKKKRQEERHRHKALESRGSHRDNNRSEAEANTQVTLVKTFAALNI
How it was run: as §1

UniProt Q8TE49 = biological target: T2, UniProt Q8TE49
T2 sequence (whole entry): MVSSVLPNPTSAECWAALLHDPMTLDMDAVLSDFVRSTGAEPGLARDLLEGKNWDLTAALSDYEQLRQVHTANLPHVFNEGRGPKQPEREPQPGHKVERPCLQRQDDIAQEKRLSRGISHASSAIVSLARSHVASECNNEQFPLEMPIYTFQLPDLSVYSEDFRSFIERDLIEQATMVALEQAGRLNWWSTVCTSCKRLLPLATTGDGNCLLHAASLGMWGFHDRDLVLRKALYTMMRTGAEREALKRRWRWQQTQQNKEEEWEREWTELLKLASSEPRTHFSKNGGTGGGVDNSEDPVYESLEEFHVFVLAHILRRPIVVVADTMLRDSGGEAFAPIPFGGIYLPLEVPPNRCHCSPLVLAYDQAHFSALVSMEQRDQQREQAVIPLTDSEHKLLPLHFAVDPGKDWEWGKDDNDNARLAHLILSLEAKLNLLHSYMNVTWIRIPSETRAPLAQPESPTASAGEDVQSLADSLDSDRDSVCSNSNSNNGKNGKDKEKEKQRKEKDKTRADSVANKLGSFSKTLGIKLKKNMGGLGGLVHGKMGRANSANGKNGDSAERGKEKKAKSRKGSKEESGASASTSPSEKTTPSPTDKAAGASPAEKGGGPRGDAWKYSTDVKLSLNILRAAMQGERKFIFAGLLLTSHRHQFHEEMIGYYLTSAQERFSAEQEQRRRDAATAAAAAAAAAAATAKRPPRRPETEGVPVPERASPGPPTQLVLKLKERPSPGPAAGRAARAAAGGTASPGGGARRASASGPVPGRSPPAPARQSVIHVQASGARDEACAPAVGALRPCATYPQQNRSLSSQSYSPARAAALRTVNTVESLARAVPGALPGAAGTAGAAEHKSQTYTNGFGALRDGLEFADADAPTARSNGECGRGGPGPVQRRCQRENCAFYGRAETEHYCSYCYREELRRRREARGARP
How it was run: as §1

UniProt Q9P2H5 = biological target: T3, UniProt Q9P2H5
T3 sequence (whole entry): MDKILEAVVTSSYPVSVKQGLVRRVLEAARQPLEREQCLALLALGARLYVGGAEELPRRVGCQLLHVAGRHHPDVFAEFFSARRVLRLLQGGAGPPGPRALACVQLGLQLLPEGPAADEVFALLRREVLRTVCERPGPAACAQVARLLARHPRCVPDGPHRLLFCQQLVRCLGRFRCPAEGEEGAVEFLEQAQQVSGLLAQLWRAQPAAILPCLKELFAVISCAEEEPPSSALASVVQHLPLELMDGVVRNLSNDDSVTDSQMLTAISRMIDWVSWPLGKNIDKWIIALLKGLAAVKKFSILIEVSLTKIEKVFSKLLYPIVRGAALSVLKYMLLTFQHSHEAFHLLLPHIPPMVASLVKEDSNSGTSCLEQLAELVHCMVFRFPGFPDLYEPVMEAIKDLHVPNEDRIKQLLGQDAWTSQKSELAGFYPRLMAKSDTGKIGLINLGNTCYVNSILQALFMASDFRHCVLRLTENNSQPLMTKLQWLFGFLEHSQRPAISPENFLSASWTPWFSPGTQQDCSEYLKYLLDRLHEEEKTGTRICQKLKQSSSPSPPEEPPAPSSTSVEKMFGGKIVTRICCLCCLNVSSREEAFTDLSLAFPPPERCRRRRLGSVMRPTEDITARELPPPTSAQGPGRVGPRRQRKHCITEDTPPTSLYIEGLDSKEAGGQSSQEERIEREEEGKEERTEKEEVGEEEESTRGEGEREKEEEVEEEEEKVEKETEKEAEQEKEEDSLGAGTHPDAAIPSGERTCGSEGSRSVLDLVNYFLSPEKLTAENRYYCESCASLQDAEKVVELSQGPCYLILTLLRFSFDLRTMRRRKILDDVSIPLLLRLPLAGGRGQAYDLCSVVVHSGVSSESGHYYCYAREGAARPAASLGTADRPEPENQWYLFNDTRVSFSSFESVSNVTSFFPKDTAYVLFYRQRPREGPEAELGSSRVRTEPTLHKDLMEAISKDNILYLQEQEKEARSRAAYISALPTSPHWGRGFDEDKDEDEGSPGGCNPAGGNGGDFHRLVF
How it was run: as §1

UniProt Q9UGI0 = biological target: T4, UniProt Q9UGI0
T4 sequence (whole entry): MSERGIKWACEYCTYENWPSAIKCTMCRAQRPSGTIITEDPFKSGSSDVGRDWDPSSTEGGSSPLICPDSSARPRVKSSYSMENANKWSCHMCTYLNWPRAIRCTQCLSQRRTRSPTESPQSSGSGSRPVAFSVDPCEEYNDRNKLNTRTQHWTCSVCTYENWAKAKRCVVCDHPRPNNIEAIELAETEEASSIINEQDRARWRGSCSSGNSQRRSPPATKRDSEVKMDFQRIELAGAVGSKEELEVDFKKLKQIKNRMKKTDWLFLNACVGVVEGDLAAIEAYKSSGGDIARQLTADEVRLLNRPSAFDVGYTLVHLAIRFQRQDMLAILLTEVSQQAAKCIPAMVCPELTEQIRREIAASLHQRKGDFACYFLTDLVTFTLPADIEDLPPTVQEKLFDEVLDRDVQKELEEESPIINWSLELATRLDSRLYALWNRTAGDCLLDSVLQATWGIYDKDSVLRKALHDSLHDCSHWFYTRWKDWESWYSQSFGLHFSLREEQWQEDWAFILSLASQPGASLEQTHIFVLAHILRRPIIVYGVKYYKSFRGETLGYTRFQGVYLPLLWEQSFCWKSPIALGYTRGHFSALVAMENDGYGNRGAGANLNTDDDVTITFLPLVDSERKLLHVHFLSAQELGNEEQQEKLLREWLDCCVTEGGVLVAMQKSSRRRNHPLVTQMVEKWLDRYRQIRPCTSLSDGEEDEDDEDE
How it was run: as §1

YOD1 = biological target: T5, YOD1 (UniProt Q5VVQ6)
T5 sequence (whole entry): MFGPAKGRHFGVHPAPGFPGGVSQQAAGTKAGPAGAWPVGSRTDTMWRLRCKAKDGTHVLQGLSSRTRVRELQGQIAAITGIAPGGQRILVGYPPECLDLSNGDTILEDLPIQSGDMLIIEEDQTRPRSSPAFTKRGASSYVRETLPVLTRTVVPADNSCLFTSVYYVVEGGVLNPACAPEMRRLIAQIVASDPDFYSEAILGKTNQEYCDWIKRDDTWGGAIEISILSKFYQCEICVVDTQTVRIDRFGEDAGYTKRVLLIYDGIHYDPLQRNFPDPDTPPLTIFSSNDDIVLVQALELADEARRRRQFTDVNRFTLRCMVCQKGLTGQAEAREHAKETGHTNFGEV
How it was run: as §1

Sequence of USP9X (Q93008 whole entry, the tested form may be a part): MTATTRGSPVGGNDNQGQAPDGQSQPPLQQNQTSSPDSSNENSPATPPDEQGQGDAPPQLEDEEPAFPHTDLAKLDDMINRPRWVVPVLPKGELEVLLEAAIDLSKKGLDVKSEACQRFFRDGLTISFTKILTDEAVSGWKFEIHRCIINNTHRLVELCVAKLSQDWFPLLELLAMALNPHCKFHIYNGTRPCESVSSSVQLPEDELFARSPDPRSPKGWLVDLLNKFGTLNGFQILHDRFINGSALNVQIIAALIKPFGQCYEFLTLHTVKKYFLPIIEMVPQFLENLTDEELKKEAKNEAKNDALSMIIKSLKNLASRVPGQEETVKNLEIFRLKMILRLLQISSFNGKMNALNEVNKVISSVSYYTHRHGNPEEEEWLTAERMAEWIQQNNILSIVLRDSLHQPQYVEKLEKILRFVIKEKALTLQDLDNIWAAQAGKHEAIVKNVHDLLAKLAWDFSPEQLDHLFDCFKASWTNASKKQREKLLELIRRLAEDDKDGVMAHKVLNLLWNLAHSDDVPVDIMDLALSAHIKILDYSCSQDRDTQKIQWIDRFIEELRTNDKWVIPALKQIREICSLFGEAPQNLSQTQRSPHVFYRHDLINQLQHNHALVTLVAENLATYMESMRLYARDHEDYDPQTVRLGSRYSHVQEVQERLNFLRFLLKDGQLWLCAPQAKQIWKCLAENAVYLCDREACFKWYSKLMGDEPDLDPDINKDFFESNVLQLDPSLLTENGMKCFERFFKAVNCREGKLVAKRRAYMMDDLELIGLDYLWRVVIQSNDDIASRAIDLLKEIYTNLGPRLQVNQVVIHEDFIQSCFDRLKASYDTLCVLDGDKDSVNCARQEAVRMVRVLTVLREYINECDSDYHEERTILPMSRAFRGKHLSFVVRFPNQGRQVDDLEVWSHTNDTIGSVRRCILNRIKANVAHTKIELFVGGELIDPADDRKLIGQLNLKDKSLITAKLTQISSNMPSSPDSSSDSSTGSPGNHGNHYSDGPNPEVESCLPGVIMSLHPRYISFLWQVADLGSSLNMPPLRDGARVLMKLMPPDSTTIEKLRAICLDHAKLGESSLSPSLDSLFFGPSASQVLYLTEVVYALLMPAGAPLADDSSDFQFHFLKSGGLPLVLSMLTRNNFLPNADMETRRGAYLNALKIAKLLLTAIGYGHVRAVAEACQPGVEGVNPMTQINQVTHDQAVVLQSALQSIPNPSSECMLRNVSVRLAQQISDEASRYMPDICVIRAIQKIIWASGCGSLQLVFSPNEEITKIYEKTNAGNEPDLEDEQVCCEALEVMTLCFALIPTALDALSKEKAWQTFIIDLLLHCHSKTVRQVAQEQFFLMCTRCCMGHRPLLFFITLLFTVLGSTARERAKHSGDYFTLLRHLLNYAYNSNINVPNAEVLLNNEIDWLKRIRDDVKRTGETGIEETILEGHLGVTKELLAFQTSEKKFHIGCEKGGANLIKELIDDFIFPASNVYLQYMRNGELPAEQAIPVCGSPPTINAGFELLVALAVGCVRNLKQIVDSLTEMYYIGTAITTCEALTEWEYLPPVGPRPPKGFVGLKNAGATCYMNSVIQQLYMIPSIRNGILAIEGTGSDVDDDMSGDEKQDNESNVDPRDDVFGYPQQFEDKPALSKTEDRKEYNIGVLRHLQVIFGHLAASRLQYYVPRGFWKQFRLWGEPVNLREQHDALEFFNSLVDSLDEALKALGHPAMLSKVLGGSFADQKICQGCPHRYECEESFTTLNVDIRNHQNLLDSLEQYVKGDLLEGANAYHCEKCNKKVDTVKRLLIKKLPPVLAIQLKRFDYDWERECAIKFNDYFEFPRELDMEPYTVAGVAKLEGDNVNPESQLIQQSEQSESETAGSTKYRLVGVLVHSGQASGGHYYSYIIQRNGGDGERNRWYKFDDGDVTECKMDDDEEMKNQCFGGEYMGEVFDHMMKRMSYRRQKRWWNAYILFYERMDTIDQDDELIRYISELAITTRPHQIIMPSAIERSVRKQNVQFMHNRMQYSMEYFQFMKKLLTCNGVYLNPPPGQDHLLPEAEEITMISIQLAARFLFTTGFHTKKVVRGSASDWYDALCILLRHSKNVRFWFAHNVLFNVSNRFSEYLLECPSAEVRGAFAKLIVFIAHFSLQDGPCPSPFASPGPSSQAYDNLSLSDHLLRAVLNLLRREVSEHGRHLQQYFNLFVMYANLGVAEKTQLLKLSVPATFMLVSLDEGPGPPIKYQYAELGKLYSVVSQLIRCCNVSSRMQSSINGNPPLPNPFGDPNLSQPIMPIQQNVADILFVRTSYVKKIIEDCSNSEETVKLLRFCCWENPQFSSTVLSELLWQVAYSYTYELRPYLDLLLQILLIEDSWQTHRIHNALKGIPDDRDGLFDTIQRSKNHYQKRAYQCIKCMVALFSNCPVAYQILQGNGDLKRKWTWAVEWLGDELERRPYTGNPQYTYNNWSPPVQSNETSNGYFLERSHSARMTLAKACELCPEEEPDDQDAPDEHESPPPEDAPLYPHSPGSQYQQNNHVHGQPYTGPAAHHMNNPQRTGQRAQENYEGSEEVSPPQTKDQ
Sequence of UniProt P51784 (P51784 whole entry): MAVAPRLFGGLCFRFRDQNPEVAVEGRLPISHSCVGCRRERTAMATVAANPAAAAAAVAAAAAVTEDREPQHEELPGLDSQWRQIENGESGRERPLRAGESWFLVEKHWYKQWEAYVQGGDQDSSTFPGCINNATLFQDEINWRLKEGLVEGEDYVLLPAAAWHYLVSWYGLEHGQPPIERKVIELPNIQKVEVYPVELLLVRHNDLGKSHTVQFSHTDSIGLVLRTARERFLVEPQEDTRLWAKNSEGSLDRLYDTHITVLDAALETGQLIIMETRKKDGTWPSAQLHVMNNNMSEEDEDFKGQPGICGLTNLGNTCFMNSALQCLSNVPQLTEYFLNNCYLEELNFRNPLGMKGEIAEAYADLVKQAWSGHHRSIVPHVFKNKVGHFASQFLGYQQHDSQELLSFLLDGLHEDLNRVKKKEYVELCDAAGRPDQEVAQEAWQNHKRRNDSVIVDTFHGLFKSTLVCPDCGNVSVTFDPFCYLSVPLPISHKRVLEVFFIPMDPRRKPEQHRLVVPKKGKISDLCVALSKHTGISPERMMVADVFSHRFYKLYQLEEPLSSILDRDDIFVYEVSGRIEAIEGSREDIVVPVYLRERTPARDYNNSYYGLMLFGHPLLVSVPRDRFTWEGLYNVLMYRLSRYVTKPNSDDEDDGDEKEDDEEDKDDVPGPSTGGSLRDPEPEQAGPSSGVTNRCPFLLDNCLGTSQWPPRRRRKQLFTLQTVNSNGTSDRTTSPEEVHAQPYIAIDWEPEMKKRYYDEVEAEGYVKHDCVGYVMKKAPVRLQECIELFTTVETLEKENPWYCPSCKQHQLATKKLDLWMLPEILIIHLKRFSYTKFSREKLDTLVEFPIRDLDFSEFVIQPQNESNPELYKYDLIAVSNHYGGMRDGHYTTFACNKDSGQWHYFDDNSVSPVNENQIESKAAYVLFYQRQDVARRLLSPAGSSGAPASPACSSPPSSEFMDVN
Sequence of UniProt O00487 (O00487 whole entry): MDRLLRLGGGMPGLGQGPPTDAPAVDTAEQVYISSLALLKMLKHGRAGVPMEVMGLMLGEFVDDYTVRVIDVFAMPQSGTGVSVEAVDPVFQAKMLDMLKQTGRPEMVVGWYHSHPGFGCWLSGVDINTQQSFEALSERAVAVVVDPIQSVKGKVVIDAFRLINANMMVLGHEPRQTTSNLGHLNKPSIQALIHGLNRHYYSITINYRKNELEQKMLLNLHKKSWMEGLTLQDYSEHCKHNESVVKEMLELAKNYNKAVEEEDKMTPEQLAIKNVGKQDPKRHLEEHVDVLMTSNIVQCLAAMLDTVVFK

## O=C(CCl)NC1CCOc2ccccc21 (centres undefined)
USP9X
  log2 ratio of Biotin-Ahx-Ub-VS probe labelling: -0.868
UniProt O00487
  log2 ratio of Biotin-Ahx-Ub-VS probe labelling: 0.0141
UniProt O00507
  log2 ratio of Biotin-Ahx-Ub-VS probe labelling: -0.574
UniProt P51784
  log2 ratio of Biotin-Ahx-Ub-VS probe labelling: -0.702
UniProt Q5T2D3
  log2 ratio of Biotin-Ahx-Ub-VS probe labelling: -0.795
UniProt Q8TE49
  log2 ratio of Biotin-Ahx-Ub-VS probe labelling: -1.79 (active)
UniProt Q9P2H5
  log2 ratio of Biotin-Ahx-Ub-VS probe labelling: -0.687
UniProt Q9UGI0
  log2 ratio of Biotin-Ahx-Ub-VS probe labelling: -0.865
YOD1
  log2 ratio of Biotin-Ahx-Ub-VS probe labelling: -0.774
